According to PubChem BioAssay (NCI):
Where “and” joins values, the source holds several entries; their conditions need not be identical. Equal entries are not always repeated. The panel holds about 83,000 compounds, 20% with a hit somewhere; the sample as a whole holds those more often.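 Step 1: grow cells in 96-well plates. Step 2: add test compound at a single concentration. Step 3: incubate 48 h. Step 4: record percent growth.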 Calls of active or inactive are those of the source. The calls were made as follows: active = growth percent below 10; inactive = the rest.

How the values were obtained:
Assay in all cases: NCI-60 one-dose screen, 48 h (100 = growth as untreated, 0 = no growth, -100 = all killed)
Settings in all cases: 10 µM unless noted
SK-MEL-2 melanoma = tested on: SK-MEL-2 melanoma
EKVX NSCLC = tested on: EKVX NSCLC
SN12C renal = tested on: SN12C renal
UO-31 renal = tested on: UO-31 renal
TK-10 renal = tested on: TK-10 renal
ACHN renal = tested on: ACHN renal
CAKI-1 renal = tested on: CAKI-1 renal
A498 renal = tested on: A498 renal
CCRF-CEM leukemia = tested on: CCRF-CEM leukemia
MOLT-4 leukemia = tested on: MOLT-4 leukemia
SR leukemia = tested on: SR leukemia
RPMI-8226 leukemia = tested on: RPMI-8226 leukemia
OVCAR-8 ovarian = tested on: OVCAR-8 ovarian
OVCAR-5 ovarian = tested on: OVCAR-5 ovarian
OVCAR-4 ovarian = tested on: OVCAR-4 ovarian
SK-OV-3 ovarian = tested on: SK-OV-3 ovarian
IGROV1 ovarian = tested on: IGROV1 ovarian
OVCAR-3 ovarian = tested on: OVCAR-3 ovarian
HS 578T breast = tested on: HS 578T breast
NCI/ADR-RES ovarian = tested on: NCI/ADR-RES ovarian

| Structure (SMILES) | growth (SK-MEL-2 melanoma) | growth (EKVX NSCLC) | growth (SN12C renal) | growth (UO-31 renal) | growth (TK-10 renal) | growth (ACHN renal) | growth (CAKI-1 renal) | growth (A498 renal) | growth (CCRF-CEM leukemia) | growth (MOLT-4 leukemia) | growth (SR leukemia) | growth (RPMI-8226 leukemia) | growth (OVCAR-8 ovarian) | growth (OVCAR-5 ovarian) | growth (OVCAR-4 ovarian) | growth (SK-OV-3 ovarian) | growth (IGROV1 ovarian) | growth (OVCAR-3 ovarian) | growth (HS 578T breast) | growth (NCI/ADR-RES ovarian) |
| --- | --- | --- | --- | --- | --- | --- | --- | --- | --- | --- | --- | --- | --- | --- | --- | --- | --- | --- | --- | --- |
| O=C=NC(c1ccccc1)(c1ccccc1)c1ccccc1 | 118% (inactive) | 111% (inactive) | 102% (inactive) | 71.9% (inactive) | 110% (inactive) | 99.2% (inactive) | 91.7% (inactive) | 116% (inactive) | 102% (inactive) | 92.2% (inactive) | 96.2% (inactive) | 119% (inactive) | 97.4% (inactive) | 99.1% (inactive) | 115% (inactive) | 89.1% (inactive) | 105% (inactive) | 116% (inactive) | 111% (inactive) | 109% (inactive) |
| Cc1cc(O)c2c(c1)C(=O)c1cc(O)cc(O)c1C2=O | 94.9% (inactive) and 85.1% (inactive) | 68% (inactive) and 77.3% (inactive) | 86.1% (inactive) and 91.1% (inactive) | 76.6% (inactive) and 71.2% (inactive) | 104% (inactive) and 95.4% (inactive) | 87.8% (inactive) and 88.8% (inactive) | 72.2% (inactive) and 95.2% (inactive) | 82.7% (inactive) and 75.8% (inactive) | 82.5% (inactive) and 80% (inactive) | 101% (inactive) and 85.9% (inactive) | 108% (inactive) and 86% (inactive) | 75.8% (inactive) and 74.3% (inactive) | 92.7% (inactive) | 68% (inactive) and 95.6% (inactive) | 55% (inactive) and 68.5% (inactive) | 102% (inactive) and 84.8% (inactive) | 65.9% (inactive) and 101% (inactive) | 84.1% (inactive) and 95.9% (inactive) | 89.7% (inactive) and 88.9% (inactive) | 91.6% (inactive) and 101% (inactive) |
| COc1ccccc1C(C)=O | 109% (inactive) | 98% (inactive) | 118% (inactive) and 108% (inactive) | 89.4% (inactive) and 96.5% (inactive) | 118% (inactive) and 99.4% (inactive) | 105% (inactive) and 102% (inactive) | 99.5% (inactive) and 112% (inactive) | 92% (inactive) and 108% (inactive) | 102% (inactive) | 95.4% (inactive) and 99.1% (inactive) | 95.8% (inactive) and 86% (inactive) | 90.6% (inactive) and 100% (inactive) | 105% (inactive) and 96.7% (inactive) | 117% (inactive) and 106% (inactive) | 111% (inactive) and 105% (inactive) | 103% (inactive) and 102% (inactive) | 119% (inactive) and 109% (inactive) | 106% (inactive) and 110% (inactive) | 88.2% (inactive) | 106% (inactive) and 113% (inactive) |
| O=C1c2ccccc2C(=O)c2c(NCCNCCO)ccc(NCCNCCO)c21 | -75.2% (active) and -0.89% (active) and -16.8% (active) | 38.4% (inactive) and 48.9% (inactive) | -0.766% (active) and 4.9% (active) and 7.36% (active) | -5.63% (active) and 55.9% (inactive) and 44.7% (inactive) | 21.8% (inactive) and 54.6% (inactive) and 38.8% (inactive) | 17.9% (inactive) and 24.5% (inactive) and 22.7% (inactive) | 19.8% (inactive) and 50.9% (inactive) and 35.4% (inactive) | -4.91% (active) and 79.3% (inactive) and 29.9% (inactive) | 153% (inactive) and 10.2% (inactive) and 1.67% (active) | 143% (inactive) and -3.2% (active) and -1.56% (active) | 57.6% (inactive) and 5.34% (active) and -17.9% (active) | 55.6% (inactive) and 54% (inactive) and 33.8% (inactive) | 0.849% (active) and 17.5% (inactive) | -51.8% (active) and 43.9% (inactive) and 35.5% (inactive) | -16.3% (active) and 1.58% (active) and 1.59% (active) | -4.52% (active) and 27.8% (inactive) and 34.9% (inactive) | 29.1% (inactive) and 16.9% (inactive) | 64.1% (inactive) and 44.1% (inactive) | -20.7% (active) and -14.7% (active) and 30.7% (inactive) | -24.9% (active) and 93.1% (inactive) and 102% (inactive) |
| CCc1c(CC(=O)O)c2cc(C)ccc2n1Cc1ccc(Cl)cc1 | 103% (inactive) and 90.9% (inactive) | 98.8% (inactive) and 93.4% (inactive) | 91.1% (inactive) and 82.4% (inactive) | 76.6% (inactive) and 73.4% (inactive) | 99.7% (inactive) and 262% (inactive) | 93.5% (inactive) and 96.1% (inactive) | 90% (inactive) | 114% (inactive) and 108% (inactive) | 97.4% (inactive) and 106% (inactive) | 96.9% (inactive) and 152% (inactive) | 91.5% (inactive) and 146% (inactive) | 97.1% (inactive) | 82.9% (inactive) and 100% (inactive) | 98.2% (inactive) and 98.6% (inactive) | 85.5% (inactive) and 105% (inactive) | 97.9% (inactive) and 42.4% (inactive) | 92.3% (inactive) | 93.8% (inactive) and 110% (inactive) | 87.2% (inactive) and 113% (inactive) | 98.4% (inactive) and 98.7% (inactive) |
| CC(=O)Nc1cc(S(=O)(=O)O)cc2cc(S(=O)(=O)O)c(N=Nc3ccccc3)c(O)c12 | 116% (inactive) and 88.7% (inactive) | 115% (inactive) and 113% (inactive) | 106% (inactive) and 98.4% (inactive) | 94.2% (inactive) and 83.2% (inactive) | 110% (inactive) and 98.4% (inactive) | 106% (inactive) and 108% (inactive) | 99.6% (inactive) | 102% (inactive) and 92.4% (inactive) | 97.5% (inactive) and 90.8% (inactive) | 111% (inactive) and 94.7% (inactive) | 98.8% (inactive) and 92.1% (inactive) | 104% (inactive) and 96.3% (inactive) | 109% (inactive) and 99.5% (inactive) | 122% (inactive) and 113% (inactive) | 109% (inactive) | 128% (inactive) and 104% (inactive) | 117% (inactive) and 101% (inactive) | 121% (inactive) and 109% (inactive) | 92.9% (inactive) and 103% (inactive) | 107% (inactive) and 105% (inactive) |
| CN(C)CCCNC1=C(Cl)C(=O)c2ccccc2C1=O | 87.6% (inactive) and -34.4% (active) | 30.2% (inactive) and -44.6% (active) | 67.1% (inactive) and -98.3% (active) | 73.8% (inactive) and 47.6% (inactive) | 120% (inactive) and 116% (inactive) | 92.7% (inactive) and 92.5% (inactive) | 91.3% (inactive) and 104% (inactive) | 103% (inactive) and 85.4% (inactive) | 80% (inactive) and 81.3% (inactive) | 57% (inactive) and 79.3% (inactive) | -18.8% (active) | 65% (inactive) and 45.5% (inactive) | 68% (inactive) and -60.7% (active) | 98.4% (inactive) and 98.8% (inactive) | 17.7% (inactive) and -100% (active) | 88.9% (inactive) and 95.9% (inactive) | -52.5% (active) and -98.8% (active) | 19.8% (inactive) and -44.6% (active) | 9.81% (active) | 103% (inactive) and 78.7% (inactive) |
| COc1ccc(/C(C#N)=C/c2ccccn2)cc1 | 103% (inactive) and 117% (inactive) | 90.1% (inactive) and 99.5% (inactive) | 101% (inactive) and 115% (inactive) | 95.5% (inactive) and 98.9% (inactive) | 104% (inactive) and 117% (inactive) | 108% (inactive) and 109% (inactive) | 101% (inactive) and 126% (inactive) | 93.2% (inactive) and 122% (inactive) | 93% (inactive) and 102% (inactive) | 96.7% (inactive) and 103% (inactive) | 91.1% (inactive) and 87.7% (inactive) | 93.8% (inactive) | 103% (inactive) and 110% (inactive) | 110% (inactive) and 107% (inactive) | 96.1% (inactive) and 93.9% (inactive) | 111% (inactive) and 126% (inactive) | 115% (inactive) and 113% (inactive) | 110% (inactive) and 130% (inactive) | 104% (inactive) and 309% (inactive) | 101% (inactive) and 54.3% (inactive) |
